Drawing on PubChem BioAssay (NCATS), this text covers Potency, outcome and activation for 4 compounds.

Experiment [1] is described as follows: Validation screen for small molecules that induce DNA re-replication in MCF 10A normal breast cells (AID 463097). Note: 0% is about no effect; nearly all actives have a fitted effect of over 60% in size. Summed up: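 Read-out is Hoechst total nuclear intensity by fluorescence scanning imager, flagging increased high-DNA-content nuclei. Compounds were incubated with MCF 10A cells for 48 hr (37 C, 5% CO2) before 40 min staining.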
The nature of experiment [2]: Quantitative high throughput screen for delayed death inhibitors of the malarial parasite plastid, 96 hour incubation (AID 488745). Note: series mostly up to about 29 µM; % is set by controls: 0 for no effect and ±100 for the full control effect; nearly all actives have a fitted effect of over 70% in size. Summed up: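 Decreased firefly luciferase luminescence indicates inhibited growth of reporter-integrated P. falciparum after two generations (96 h, 37 C, 5% CO2). Infected erythrocytes at 0.1% parasitemia, 2% hematocrit, in Albumax-supplemented RPMI 1640.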

A short description of experiment [3]: Quantitative high throughput screen for delayed death inhibitors of the malarial parasite plastid, 48 hour incubation (AID 488752). Note: % is set by controls: 0 for no effect and ±100 for the full control effect; nearly all actives have a fitted effect of over 65% in size. Summed up:
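One-generation (48 h) growth assay: a decrease in luciferase signal from an integrated reporter in P. falciparum-infected red cells (0.1% parasitemia, 2% hematocrit) after compound exposure at 37 C indicates parasite inhibition.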

For experiment [4], the target named is M-phase phosphoprotein 8 (Homo sapiens) (UniProt Q99549). Briefly: qHTS Validation Assay for Inhibitors for MPP8 Chromodomain Interactions with Methylated Histone Tails (AID 488949). Note: potency is the fitted concentration of half-maximal effect; nearly all actives have a fitted effect of over 55% in size. Summed up: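 AlphaScreen proximity signal from streptavidin donor and Ni-chelate acceptor beads (10 ug/mL each) reported binding of MPP8 to trimethyl-K9 H3(1-18) peptide, both at 50 nM. The complex formed 30 min before a 30 min compound exposure at room temperature, in PBS pH 7.4.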

The target of experiment [5] is Thyrotropin receptor (Homo sapiens) (UniProt P16473). Description: qHTS Assay for Antagonists of the Thyroid Stimulating Hormone Receptor (AID 488980). Note: series mostly up to about 58 µM; 0% is about no effect. Summed up:
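Inhibition of cAMP raised by EC80 TSH (4 nM final) was read by HTRF, with lysate cAMP competing against cAMP-d2 for cryptate antibody after 30 min at room temperature. The cells were transfected HEK293 held in phosphodiesterase inhibitor RO 20-1724 at 70 uM.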

For experiment [6], the target named is Tyrosyl-DNA phosphodiesterase 1 (Homo sapiens) (UniProt Q9NUW8). Description: Confirmation Assay for Inhibitors of Tyrosyl-DNA Phosphodiesterase (TDP1) (AID 489007). Note: potency is the fitted concentration of half-maximal effect; nearly all actives have a fitted effect of over 40% in size. Particulars: recombinant human TDP1 enzymatic activity, dose-response. Summed up:
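AlphaScreen assay of tyrosine-FITC cleavage from a biotinylated DNA substrate (15 nM) by E. coli-expressed human Tdp1 (1 nM). Sequence: compound preincubation 15 min, reaction 5 min, bead detection 10 min, all at room temperature. No-enzyme wells give maximum signal.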

Experiment [7] has as its target Thyrotropin-releasing hormone receptor (Homo sapiens) (UniProt P34981). Briefly: qHTS for Small Molecule Agonists and Allosteric Enhancers of Human TRH Receptor: Validation Screen for Agonists (AID 493127;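 active = calcium activation more than 3 SD above the typical response in the agonist read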;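 note: intracellular calcium rise by fluo-8 fluorescence before TRH EC20 addition; 0% is about no effect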). Particulars: TRH receptor agonist cell assay; at 2 µM; stronger effect = higher value. Summed up: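 Compound-evoked intracellular calcium release in fluo-8-loaded TRHR cells, read kinetically on FDSS (Ex 480/Em 530, 1 s/cycle) after 23 nL pintool transfer. Agonist phase preceded 10 nM TRH EC20 addition.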

Experiment [8] addresses Galactokinase (Homo sapiens) (UniProt P51570). Briefly: qHTS Validation Assay for Inhibitors of Human Galactokinase (GALK) (AID 493189). Note: 0% is about no effect. Put shortly:
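Inhibition was measured as remaining ATP, detected by luciferase luminescence after a 1 h room-temperature reaction. Final conditions: 5 nM GALK, 100 uM galactose, 35 uM ATP, pH 8.0 HEPES buffer.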

Experiment [9] is described as follows: Validation screen for small molecules that induce DNA re-replication in SW480 colon adenocarcinoma cells (AID 504364). Note: 0% is about no effect. Put shortly:
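Image-based DNA content read-out: Hoechst stain 40 min, total nuclear fluorescence intensity (ex 405 nm, em 500-530 nm) after 48 h compound exposure of 250 SW480 cells/well at 37 C, 5% CO2, versus DMSO vehicle.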

Experiment [10] concerns the target Rap guanine nucleotide exchange factor 4 (Homo sapiens) (UniProt Q8WZA2). Description: Confirmatory qHTS for agonist of cAMP-regulated guanine nucleotide exchange factor 4 (EPAC2) (AID 1645884).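 Note: nucleotide exchange releases bodipy-GDP from Rap1 and this lowers its fluorescence; % is set by controls: 0 for no effect and ±100 for the full control effect; nearly all actives have a fitted effect of over 65% in size.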
Experiment [11] concerns Nanoluciferase (engineered Oplophorus gracilirostris luciferase). Briefly: Primary Nanoluciferase (NLuc) qHTS assay for identification of artifact compounds. (AID 1845222).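 Note: NLuc secreted into diluted conditioned medium of S16 cells; series mostly up to about 54 µM; 0% = DMSO and -100% = no enzyme.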 Summed up:
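qHTS format, against NLuc in S16 cell-conditioned medium. Nano-Glo substrate 1:100 was added after 15 min at room temperature. Luminescence was taken after a further 5 min.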

The nature of experiment [12]: NCATS anti-infectives library activity on HEK293 viability as a counter-qHTS vs the C. elegans viability qHTS (AID 1745854). Note: % is set by controls: 0 for no effect and ±100 for the full control effect. Summed up:
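Cytotoxicity counter-screen to a worm viability qHTS: CellTiter-Glo luminescence read 10 min after reagent addition. Compounds (final up to 41.7 uM, a 1:5 dilution series) incubated 24 hr at 37C with 1,500 HEK293 cells per well; digitonin control.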

The target of experiment [13] is Glutathione peroxidase 1 (Homo sapiens) (UniProt P07203). Description: Primary qHTS Assay for Inhibitors of Recombinant Selenoprotein Glutathione Peroxidase 1 (GPX1) (AID 1845191). Note: nearly all actives have a fitted effect of over 65% in size. Summed up:
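GR-coupled readout: NADPH consumption tracked by fluorescence, ex 340/em 450 nm, at t=0 and after 15 min at RT. Final mix 10 nM GPX1, 1 mM GSH, 0.5 mM CHP, 0.5 mM NADPH, 100 nM GR, 0.01% BSA, following 30 min enzyme–compound preincubation.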

“And” between values parts separate entries of the source, which are not always exact repeats. Equal values may be shown once. A number with no mark means an inactive call. Inconclusive results are not listed. The source made the active and inactive calls. Unless noted, calls come from the whole dose curve; as a rule, active = well fitted curve in the direction sought with a large enough effect; inconclusive = small, poorly fitted or top-dose-only effect, or another doubt; inactive = no such curve, though single readings can be large; an effect the other way counts as inactive or inconclusive.

Sequence of Glutathione peroxidase 1 (Homo sapiens) (P07203 whole entry, looked up): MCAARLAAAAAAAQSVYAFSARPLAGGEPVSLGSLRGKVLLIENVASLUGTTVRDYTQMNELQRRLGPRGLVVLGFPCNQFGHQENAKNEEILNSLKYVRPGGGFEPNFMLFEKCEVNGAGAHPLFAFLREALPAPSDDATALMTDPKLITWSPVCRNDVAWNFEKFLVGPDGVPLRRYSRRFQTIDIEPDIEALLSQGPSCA
Sequence of Tyrosyl-DNA phosphodiesterase 1 (Homo sapiens) (Q9NUW8 whole entry, looked up): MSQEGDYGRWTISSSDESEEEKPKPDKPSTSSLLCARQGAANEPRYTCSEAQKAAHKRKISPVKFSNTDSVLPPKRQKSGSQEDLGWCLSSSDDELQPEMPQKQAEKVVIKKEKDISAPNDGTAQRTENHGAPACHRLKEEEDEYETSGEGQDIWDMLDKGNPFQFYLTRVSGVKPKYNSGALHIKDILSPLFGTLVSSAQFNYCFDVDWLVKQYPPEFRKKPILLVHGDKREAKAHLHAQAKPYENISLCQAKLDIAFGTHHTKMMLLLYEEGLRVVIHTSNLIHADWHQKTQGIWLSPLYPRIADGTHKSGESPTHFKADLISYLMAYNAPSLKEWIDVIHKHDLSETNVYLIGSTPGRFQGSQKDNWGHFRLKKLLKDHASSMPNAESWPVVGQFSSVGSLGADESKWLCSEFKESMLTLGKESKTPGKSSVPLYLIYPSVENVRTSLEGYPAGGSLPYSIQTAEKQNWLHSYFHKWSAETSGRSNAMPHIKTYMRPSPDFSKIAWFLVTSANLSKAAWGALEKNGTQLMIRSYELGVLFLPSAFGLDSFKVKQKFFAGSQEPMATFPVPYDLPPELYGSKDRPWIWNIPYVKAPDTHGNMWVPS
Sequence of Thyrotropin receptor (Homo sapiens) (P16473 whole entry, looked up): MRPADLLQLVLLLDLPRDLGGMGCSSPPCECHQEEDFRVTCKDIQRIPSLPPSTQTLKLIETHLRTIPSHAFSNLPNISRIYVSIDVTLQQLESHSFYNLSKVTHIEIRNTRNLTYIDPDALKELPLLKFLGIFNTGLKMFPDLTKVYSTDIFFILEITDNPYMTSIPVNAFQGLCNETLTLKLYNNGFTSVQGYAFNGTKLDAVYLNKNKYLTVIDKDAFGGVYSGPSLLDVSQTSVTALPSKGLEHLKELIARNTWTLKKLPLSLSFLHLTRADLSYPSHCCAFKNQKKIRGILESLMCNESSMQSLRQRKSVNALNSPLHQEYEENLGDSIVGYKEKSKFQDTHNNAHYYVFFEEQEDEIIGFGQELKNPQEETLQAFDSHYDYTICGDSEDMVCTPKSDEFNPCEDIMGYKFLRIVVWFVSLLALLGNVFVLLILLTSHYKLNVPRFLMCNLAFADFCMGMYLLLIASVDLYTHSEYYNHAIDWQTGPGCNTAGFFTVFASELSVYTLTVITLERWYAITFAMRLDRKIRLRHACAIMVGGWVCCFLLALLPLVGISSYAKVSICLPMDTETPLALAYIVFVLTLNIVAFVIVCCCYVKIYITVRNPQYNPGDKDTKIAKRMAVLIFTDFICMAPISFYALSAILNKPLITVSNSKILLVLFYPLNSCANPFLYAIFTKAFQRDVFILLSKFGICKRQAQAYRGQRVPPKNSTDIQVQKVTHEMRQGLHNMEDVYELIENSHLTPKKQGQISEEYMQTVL
Sequence of Thyrotropin-releasing hormone receptor (Homo sapiens) (P34981 whole entry, looked up): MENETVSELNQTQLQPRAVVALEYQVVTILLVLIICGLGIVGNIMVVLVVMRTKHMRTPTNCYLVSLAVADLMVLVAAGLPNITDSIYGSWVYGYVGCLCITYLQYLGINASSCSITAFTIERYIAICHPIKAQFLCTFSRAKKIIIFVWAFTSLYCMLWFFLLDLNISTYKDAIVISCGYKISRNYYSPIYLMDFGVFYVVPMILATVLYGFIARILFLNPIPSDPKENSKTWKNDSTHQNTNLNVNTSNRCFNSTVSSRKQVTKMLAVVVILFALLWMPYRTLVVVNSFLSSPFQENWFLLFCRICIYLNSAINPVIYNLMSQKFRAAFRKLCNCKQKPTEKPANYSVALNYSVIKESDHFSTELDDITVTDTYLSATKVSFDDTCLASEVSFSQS
Sequence of Galactokinase (Homo sapiens) (P51570 whole entry, looked up): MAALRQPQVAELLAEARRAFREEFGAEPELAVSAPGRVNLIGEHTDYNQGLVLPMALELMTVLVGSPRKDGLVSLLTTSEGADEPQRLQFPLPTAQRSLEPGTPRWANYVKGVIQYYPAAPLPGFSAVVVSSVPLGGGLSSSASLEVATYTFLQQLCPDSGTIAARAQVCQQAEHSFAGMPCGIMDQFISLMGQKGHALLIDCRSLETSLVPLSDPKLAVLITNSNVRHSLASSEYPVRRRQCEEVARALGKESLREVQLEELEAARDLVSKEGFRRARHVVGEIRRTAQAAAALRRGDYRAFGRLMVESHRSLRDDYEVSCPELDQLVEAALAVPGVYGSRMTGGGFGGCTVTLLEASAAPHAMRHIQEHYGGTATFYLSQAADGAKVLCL
Sequence of Rap guanine nucleotide exchange factor 4 (Homo sapiens) (Q8WZA2 whole entry, looked up): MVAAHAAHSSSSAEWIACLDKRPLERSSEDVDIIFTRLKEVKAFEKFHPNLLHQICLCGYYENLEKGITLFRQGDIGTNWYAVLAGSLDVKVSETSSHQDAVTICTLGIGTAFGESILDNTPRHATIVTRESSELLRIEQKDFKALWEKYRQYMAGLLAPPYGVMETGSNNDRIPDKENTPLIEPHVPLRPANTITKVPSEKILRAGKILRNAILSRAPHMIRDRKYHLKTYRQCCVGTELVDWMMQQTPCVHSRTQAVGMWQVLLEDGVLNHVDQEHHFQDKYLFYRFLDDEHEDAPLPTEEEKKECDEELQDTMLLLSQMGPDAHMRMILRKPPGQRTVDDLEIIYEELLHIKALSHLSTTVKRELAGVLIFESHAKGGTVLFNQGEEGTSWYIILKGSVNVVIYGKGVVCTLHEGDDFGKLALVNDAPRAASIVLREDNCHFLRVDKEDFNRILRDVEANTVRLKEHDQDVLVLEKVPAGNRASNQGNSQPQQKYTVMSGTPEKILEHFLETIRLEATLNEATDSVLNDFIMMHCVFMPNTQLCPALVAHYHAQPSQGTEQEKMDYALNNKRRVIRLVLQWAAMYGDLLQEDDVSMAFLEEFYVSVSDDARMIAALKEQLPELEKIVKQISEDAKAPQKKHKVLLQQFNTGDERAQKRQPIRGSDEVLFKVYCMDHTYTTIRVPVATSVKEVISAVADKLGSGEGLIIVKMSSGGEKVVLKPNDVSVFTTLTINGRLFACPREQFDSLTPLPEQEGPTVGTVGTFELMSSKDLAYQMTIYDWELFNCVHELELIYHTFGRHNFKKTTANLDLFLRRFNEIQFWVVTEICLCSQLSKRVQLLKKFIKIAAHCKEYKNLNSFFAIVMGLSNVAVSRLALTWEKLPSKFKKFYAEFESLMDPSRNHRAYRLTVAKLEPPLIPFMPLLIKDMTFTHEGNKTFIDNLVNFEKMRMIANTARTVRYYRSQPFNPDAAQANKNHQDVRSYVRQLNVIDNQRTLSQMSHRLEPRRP
Sequence of M-phase phosphoprotein 8 (Homo sapiens) (Q99549 whole entry, looked up): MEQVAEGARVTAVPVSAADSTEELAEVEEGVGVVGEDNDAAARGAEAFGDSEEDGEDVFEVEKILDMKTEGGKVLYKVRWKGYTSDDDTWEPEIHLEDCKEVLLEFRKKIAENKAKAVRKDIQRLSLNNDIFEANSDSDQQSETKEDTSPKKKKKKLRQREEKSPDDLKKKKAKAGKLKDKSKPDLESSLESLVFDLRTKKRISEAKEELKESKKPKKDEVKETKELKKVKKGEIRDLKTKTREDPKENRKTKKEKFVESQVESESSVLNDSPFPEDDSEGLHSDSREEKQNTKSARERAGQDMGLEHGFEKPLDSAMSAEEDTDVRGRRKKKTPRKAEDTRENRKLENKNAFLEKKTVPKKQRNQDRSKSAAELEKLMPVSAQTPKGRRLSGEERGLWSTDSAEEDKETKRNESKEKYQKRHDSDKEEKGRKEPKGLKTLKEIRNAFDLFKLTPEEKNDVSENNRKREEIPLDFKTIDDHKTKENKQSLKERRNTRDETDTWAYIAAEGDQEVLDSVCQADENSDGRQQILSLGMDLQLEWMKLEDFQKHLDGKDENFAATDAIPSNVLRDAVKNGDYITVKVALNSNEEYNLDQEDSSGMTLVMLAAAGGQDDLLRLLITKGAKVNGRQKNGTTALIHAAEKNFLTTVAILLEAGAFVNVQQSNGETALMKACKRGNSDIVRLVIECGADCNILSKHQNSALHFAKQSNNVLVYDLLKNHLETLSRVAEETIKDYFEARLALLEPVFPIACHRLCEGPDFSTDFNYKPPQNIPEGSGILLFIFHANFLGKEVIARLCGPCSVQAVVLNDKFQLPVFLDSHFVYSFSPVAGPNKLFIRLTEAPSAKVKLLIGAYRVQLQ

In the case of `O=C(Nc1cc(C(=O)Nc2ccc(S(=O)(=O)O)cc2S(=O)(=O)O)cc(C(=O)Nc2ccc(S(=O)(=O)O)cc2S(=O)(=O)O)c1)Nc1cc(C(=O)Nc2ccc(S(=O)(=O)O)cc2S(=O)(=O)O)cc(C(=O)Nc2ccc(S(=O)(=O)O)cc2S(=O)(=O)O)c1`, the Potency result in experiment [1], in [2] and in experiment [3] was “inactive” throughout. Besides, the Potency in experiment [4] is 6.31 µM (active); in experiment [6] it was 316 nM (active) and 1.26 µM (active). Further, the result in experiment [5], in [8] and in experiment [9] was inactive. The activation in experiment [7] was 0.312%.

For the compound `COc1ccc(NS(=O)(=O)c2ccc3c(c2)[C@H]2C=CC[C@H]2[C@@H](c2ccc(C(=O)O)cc2)N3)cc1`, in [10], the compound was called inactive.

Consider `O=C(CCCCCCC(=O)Nc1ccc(C2OC(CSc3nc(-c4ccccc4)c(-c4ccccc4)o3)CC(c3ccc(CO)cc3)O2)cc1)NO` (stereo not drawn), for which the Potency entry in [11] was “inactive”.

As for `CC1(C)CC[C@]2(C(=O)O)CC[C@]3(C)C(=CC[C@@H]4[C@@]5(C)C[C@@H](O)[C@H](O)C(C)(C)[C@@H]5CC[C@]43C)[C@@H]2C1`, in experiment [12], the compound was called inactive. The Potency entry in [13] was “inactive”.
